We go through 18 compounds from PubChem BioAssay (NCATS).

In assay [1] the target is Lysosomal acid glucosylceramidase (Homo sapiens) (UniProt P04062). Kind of assay: Glucocerebrosidase-p2 (AID 348; in the data active = potency below about 10 µM; note: potency is the fitted concentration of half-maximal effect). Conditions: purified GBA, blue fluorogenic substrate, 40 min. In a few lines: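 Compounds titrated from 0.6 nM upwards against 0.2 nM enzyme in pH 5.9 citric acid/KH2PO4, taurocholate, tween-20; blue fluorogenic substrate 80 uM, 40 min room temperature, stopped and read Ex 365/Em 440 for AC50.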

Assay [2] has as its target Cytochrome P450 1A2 (Homo sapiens) (UniProt P05177). Kind of assay: p450-cyp1a2 (AID 410).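 For activity change, negative = inhibition: -100% = full effect of reference inhibitor.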 Note: potency is the fitted concentration of half-maximal effect. The gist of the method: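 Luminescent readout of luciferin formed from Luciferin-ME by human CYP1A2; data normalized against complete inhibition by 57 uM furafylline. Enzyme 20nM, substrate 100uM at Km, 100mM KPO4 buffer, 60 min reaction at room temperature.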
Assay [3] has as its target Glucocorticoid receptor (Homo sapiens) (UniProt P04150). Kind of assay: GR-GFP Redistribution (AID 450;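 active = compounds whose dose series gives a full or clear partial fitted curve of increased nuclear translocation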; note: potency is the fitted concentration of half-maximal effect). As to conditions: U2OS GR-GFP nuclear translocation, laser cytometry, 2 h.
Assay [4] has the same target. In words: GR-EFC Redistribution (AID 451). Note: potency is the fitted concentration of half-maximal effect. As to conditions: CHO-K1 GR-EFC translocation, beta-gal luminescence, 2 h. The gist of the method: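 CHO-K1 cells stably expressing nuclear-localized β-gal enzyme acceptor and GR fused C-terminally to the enzyme donor fragment; ligand-driven nuclear translocation restores β-gal by complementation. Compounds titrated up to 46 uM final, 2 h at 37 °C; luminescence read.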

Assay [5] concerns the target Mitogen-activated protein kinase 10 (Mus musculus) (UniProt Q61831). In words: JNK3 AlphaScreen Assay (AID 530; active = well fitted curve in either direction with a large enough effect, not every such curve was filed as active;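 note: kinase came from lysate of stimulated human HepG2 cells; signal reports phosphorylation of biotinylated GST-cJun 1-79 at Ser73 with 10 µM ATP; % is set by controls: 0 for no effect and ±100 for the full control effect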). The gist of the method:
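Inhibitors reduce antibody binding to phosphorylated biotin-cJun, lowering AlphaScreen luminescence. Lysates from HepG2 cells pre-activated by IL-1beta plus TNF-alpha supplied JNK3; compounds were titrated.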
A general note: Alpha assays give light when donor and acceptor beads are brought close together.

Assay [6] has as its target 3',5'-cyclic-AMP phosphodiesterase 4B (Homo sapiens) (UniProt Q07343). In words: qHTS Assay for Inhibitors of PDE-IV (AID 607; active = well fitted activation curve with a large enough effect in the main read-out, with a control signal flat, not every such curve was filed as active; note: % of control where 0% means no effect). The gist of the method:
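The readout is membrane depolarisation from a cAMP-sensing CNG channel, detected with a potential dye at ex 535/em 590. Cells were HEK293-derived (endogenous PDE-IV) at 1000 cells/well, titrated up to 22.9 uM final.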
For orientation: In qHTS, concentration-response curves come from the screen itself.

Assay [7] is described as follows: Stat Signaling Pathway (AID 446; active = well fitted curve in either direction with a large enough effect, not every such curve was filed as active;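 note: ME-180 cervical cancer cells given 40 pM IL-6 alongside compound; SIE-controlled beta-lactamase reporter measured as 460/530 nm FRET emission ratio; % is set by controls: 0 for no effect and ±100 for the full control effect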). Conditions: ME-180 SIE beta-lactamase reporter, IL-6 stimulated, 5 h; at 7.69 µM (top of the series) unless noted. In a few lines:
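Screening format detects activators and inhibitors alike: ME-180 SIE-bla cells stimulated at 40 pM IL-6 for 5 hrs with compound, then dual-emission beta-lactamase read at 405 nm excitation.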

Assay [8] addresses Cytochrome P450 2D6 (Homo sapiens) (UniProt P10635). In words: qHTS Assay for Inhibitors and Substrates of Cytochrome P450 2D6 (AID 891; active = well fitted curve in the direction sought with a large enough effect; an effect the other way counts as inactive or inconclusive; note: potency is the fitted concentration of half-maximal effect; nearly all actives have a fitted effect of over 60% in size). In a few lines:
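Human CYP2D6 (5 nM) with 30 uM Luciferin-ME EGE (at Km) in 100 mM KPO4, compound preincubated 10 min, then NADPH regeneration system for 60 min at room temperature. Luciferin read by luminescence; normalized to 1.43 uM quinidine.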

Assay [9] concerns the target Cytochrome P450 2C9 (Homo sapiens) (UniProt P11712). Kind of assay: qHTS Assay for Inhibitors and Substrates of Cytochrome P450 2C9 (AID 883; active = well fitted curve in the direction sought with a large enough effect; an effect the other way counts as inactive or inconclusive; note: potency is the fitted concentration of half-maximal effect; nearly all actives have a fitted effect of over 60% in size). The gist of the method:
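CYP2C9 deoxyluciferin hydroxylation, 37C, 60 min with NADPH regeneration; 10nM enzyme, 100uM Luciferin-H (KM). Glo detection reagent stopped reaction; luminescence normalized to sulphaphenazole (57uM) full inhibition.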

The target in assay [10] is Cytochrome P450 2C19 (Homo sapiens) (UniProt P33261). In words: qHTS Assay for Inhibitors and Substrates of Cytochrome P450 2C19 (AID 899; active = well fitted curve in the direction sought with a large enough effect; an effect the other way counts as inactive or inconclusive; note: potency is the fitted concentration of half-maximal effect; nearly all actives have a fitted effect of over 60% in size). In a few lines:
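In 50mM KPO4, the reaction held 5nM enzyme and KM-level (10uM) Luciferin-H EGE; it ran 60 min at 37C after NADPH regeneration and a 10 min compound preincubation. Luminescence values were scaled to 57uM ketoconazole as complete inhibition.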

Assay [11] concerns the target Cytochrome P450 3A4 (Homo sapiens) (UniProt P08684). Kind of assay: qHTS Assay for Activators of Cytochrome P450 3A4 (AID 885; active = well fitted curve in the direction sought with a large enough effect; an effect the other way counts as inactive or inconclusive; note: nearly all actives have a fitted effect of over 65% in size). In a few lines: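 Steps: enzyme/substrate mix dispensed; compound added, 10 min RT; NADPH regeneration solution added, 60 min RT; luciferin detection buffer stops reaction; 20 min later luminescence measured.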
Assay [12] is described as follows: NFAT Signaling Pathway (AID 444; active = well fitted curve in either direction with a large enough effect, not every such curve was filed as active;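 note: carbachol stimulus at about its EC50 of 1 µM final; % is set by controls: 0 for no effect and ±100 for the full control effect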). As to conditions: Jurkat NFAT-bla M1, carbachol, beta-lactamase ratio, 5 h; at 7.69 µM (top of the series) unless noted. The gist of the method: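 Jurkat cells carrying an NFAT-driven β-lactamase reporter and co-transfected muscarinic M1 receptor were treated with compound plus carbachol (1 uM final, an EC50 level) for 5 h at 37 °C. CCF4 loading followed for 1 h at RT; 460/530 nm ratio gave %activity.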

Assay [13] in a line: qHTS Assay for Identification of Small Molecule Agonists for Hypoxia Response Element Signaling Pathway (AID 914; active = well fitted activation curve with a large enough effect in the signal ratio, with a control signal flat, not every such curve was filed as active; the % refers to the signal ratio; note: % of control where 0% means no effect). As to conditions: ME-180 (cervical carcinoma) HRE-bla reporter, beta-lactamase ratio, CoCl2, 17 h; activation: hits give high values. The gist of the method: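 AC50 values come from titration-series %Activity, taken as the 460/530nm ratio of CCF4 fluorescence (excitation 405nm). CellSensor HRE-bla ME-180 cells were treated 17 hours at 37 C with compound plus an EC50 level of CoCl2.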

Assay [14] has as its target Cytochrome P450 3A4 (Homo sapiens) (UniProt P08684). Kind of assay: qHTS Assay for Inhibitors and Substrates of Cytochrome P450 3A4 (AID 884; active = well fitted curve in the direction sought with a large enough effect; an effect the other way counts as inactive or inconclusive; note: potency is the fitted concentration of half-maximal effect; nearly all actives have a fitted effect of over 50% in size). The gist of the method: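 20 nM human CYP3A4 with 25 uM Luciferin-PPXE (at KM) in 200 mM KPO4, preincubated 10 min with compound; NADPH regeneration started a 60 min RT reaction. Luciferin detected by luminescence, normalized to 57 uM ketoconazole as full inhibition.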

Unmarked numbers belong to inactive results. Results filed as inconclusive are left out. Activity calls are given as the source filed them. Unless noted, calls come from the whole dose curve.

Sequence of Glucocorticoid receptor (Homo sapiens) (P04150 whole entry, looked up, the tested form may be a part): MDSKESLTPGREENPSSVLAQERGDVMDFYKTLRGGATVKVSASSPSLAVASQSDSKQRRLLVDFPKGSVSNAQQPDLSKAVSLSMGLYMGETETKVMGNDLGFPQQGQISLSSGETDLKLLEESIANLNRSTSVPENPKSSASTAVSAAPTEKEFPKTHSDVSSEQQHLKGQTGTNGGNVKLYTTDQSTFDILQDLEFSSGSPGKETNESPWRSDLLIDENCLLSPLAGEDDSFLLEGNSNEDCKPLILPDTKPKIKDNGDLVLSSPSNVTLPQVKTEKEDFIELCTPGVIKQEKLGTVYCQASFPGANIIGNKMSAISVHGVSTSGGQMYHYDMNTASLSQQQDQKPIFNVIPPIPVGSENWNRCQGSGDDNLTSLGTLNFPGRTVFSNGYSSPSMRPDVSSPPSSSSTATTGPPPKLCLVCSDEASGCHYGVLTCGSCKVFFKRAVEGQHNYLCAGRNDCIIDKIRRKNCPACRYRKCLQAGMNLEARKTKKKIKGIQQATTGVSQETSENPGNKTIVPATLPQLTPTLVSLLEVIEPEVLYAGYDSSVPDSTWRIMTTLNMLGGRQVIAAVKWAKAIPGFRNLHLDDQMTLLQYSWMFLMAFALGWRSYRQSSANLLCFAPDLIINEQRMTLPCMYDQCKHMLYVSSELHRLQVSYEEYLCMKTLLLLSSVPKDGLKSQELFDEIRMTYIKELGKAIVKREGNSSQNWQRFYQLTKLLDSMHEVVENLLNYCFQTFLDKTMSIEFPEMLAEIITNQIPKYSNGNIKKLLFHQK
Sequence of Cytochrome P450 3A4 (Homo sapiens) (P08684 whole entry, looked up): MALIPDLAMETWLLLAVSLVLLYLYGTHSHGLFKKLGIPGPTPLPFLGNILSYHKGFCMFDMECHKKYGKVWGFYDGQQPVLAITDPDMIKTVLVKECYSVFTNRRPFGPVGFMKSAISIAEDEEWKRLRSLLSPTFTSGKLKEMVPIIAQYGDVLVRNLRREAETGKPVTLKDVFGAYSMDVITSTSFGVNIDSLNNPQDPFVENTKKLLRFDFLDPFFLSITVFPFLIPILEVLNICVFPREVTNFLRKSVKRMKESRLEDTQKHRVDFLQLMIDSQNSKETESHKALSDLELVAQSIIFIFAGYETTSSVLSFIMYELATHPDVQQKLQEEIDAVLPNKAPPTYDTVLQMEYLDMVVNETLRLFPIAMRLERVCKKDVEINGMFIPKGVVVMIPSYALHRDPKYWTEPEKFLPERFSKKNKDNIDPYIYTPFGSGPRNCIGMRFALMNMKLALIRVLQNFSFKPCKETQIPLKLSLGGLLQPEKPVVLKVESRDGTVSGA
Sequence of Cytochrome P450 1A2 (Homo sapiens) (P05177 whole entry, looked up): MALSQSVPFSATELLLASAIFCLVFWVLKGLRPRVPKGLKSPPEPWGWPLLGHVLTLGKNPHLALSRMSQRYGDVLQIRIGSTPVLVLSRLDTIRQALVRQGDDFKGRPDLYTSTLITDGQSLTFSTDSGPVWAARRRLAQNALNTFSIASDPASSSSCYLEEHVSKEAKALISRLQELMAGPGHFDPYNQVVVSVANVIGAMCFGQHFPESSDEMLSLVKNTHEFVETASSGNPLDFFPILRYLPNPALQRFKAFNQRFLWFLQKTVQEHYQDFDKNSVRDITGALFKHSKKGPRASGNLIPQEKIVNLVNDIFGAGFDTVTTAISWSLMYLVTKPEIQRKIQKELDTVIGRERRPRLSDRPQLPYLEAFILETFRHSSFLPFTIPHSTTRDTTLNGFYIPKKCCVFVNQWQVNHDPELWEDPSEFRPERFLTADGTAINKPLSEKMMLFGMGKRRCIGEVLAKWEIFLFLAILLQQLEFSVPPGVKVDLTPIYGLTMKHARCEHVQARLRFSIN
Sequence of Lysosomal acid glucosylceramidase (Homo sapiens) (P04062 whole entry, looked up): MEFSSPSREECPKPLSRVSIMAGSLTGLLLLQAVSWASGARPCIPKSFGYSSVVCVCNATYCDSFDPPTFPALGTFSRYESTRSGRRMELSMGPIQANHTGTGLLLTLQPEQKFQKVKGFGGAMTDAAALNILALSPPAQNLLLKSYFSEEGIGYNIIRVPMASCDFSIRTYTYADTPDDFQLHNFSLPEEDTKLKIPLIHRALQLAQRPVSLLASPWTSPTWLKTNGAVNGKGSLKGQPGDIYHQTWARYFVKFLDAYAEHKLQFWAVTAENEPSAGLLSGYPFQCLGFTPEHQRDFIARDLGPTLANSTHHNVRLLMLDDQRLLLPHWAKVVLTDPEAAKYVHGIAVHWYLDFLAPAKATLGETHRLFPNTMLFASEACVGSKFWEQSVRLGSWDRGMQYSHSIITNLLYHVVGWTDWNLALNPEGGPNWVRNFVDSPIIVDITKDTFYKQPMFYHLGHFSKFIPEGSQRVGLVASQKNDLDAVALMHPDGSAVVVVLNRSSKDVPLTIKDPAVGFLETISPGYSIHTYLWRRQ
Sequence of Cytochrome P450 2C19 (Homo sapiens) (P33261 whole entry, looked up): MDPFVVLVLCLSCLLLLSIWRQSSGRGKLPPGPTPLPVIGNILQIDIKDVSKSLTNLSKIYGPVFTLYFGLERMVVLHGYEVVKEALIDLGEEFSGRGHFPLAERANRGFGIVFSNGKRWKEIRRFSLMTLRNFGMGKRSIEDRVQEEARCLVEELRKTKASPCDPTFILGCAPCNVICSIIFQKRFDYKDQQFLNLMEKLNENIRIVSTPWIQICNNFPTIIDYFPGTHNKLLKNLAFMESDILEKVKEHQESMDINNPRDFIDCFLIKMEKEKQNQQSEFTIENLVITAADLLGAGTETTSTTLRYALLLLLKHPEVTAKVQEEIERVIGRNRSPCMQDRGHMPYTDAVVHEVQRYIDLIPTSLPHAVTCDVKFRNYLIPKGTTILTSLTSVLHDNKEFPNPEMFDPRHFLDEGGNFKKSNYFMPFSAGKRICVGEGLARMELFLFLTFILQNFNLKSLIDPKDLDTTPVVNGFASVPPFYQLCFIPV
Sequence of Cytochrome P450 2C9 (Homo sapiens) (P11712 whole entry, looked up): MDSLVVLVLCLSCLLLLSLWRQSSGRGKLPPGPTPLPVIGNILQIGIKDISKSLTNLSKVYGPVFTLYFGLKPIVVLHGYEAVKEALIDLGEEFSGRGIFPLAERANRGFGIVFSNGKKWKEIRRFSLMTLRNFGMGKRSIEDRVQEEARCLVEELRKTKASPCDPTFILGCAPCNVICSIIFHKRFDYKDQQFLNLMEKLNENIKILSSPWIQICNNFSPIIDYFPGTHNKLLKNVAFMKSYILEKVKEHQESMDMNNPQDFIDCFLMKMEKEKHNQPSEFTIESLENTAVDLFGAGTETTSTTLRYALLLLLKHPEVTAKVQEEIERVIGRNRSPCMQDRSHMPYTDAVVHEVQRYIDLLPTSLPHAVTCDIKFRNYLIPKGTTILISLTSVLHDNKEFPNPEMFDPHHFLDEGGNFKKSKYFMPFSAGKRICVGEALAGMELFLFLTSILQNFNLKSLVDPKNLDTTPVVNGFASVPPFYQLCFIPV
Sequence of Cytochrome P450 2D6 (Homo sapiens) (P10635 whole entry, looked up): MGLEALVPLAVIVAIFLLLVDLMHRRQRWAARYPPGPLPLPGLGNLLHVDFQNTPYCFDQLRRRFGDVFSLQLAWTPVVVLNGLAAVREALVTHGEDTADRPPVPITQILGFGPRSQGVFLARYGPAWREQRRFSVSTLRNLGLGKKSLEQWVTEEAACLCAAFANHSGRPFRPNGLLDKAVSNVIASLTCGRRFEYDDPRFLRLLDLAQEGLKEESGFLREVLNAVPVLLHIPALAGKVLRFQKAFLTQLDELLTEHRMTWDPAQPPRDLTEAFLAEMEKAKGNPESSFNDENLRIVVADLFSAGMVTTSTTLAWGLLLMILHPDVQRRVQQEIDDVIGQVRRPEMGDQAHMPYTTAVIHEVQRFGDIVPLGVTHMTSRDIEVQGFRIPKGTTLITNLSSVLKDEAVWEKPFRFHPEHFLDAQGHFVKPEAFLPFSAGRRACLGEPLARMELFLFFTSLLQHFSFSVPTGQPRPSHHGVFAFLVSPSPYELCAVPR
Sequence of 3',5'-cyclic-AMP phosphodiesterase 4B (Homo sapiens) (Q07343 whole entry, looked up): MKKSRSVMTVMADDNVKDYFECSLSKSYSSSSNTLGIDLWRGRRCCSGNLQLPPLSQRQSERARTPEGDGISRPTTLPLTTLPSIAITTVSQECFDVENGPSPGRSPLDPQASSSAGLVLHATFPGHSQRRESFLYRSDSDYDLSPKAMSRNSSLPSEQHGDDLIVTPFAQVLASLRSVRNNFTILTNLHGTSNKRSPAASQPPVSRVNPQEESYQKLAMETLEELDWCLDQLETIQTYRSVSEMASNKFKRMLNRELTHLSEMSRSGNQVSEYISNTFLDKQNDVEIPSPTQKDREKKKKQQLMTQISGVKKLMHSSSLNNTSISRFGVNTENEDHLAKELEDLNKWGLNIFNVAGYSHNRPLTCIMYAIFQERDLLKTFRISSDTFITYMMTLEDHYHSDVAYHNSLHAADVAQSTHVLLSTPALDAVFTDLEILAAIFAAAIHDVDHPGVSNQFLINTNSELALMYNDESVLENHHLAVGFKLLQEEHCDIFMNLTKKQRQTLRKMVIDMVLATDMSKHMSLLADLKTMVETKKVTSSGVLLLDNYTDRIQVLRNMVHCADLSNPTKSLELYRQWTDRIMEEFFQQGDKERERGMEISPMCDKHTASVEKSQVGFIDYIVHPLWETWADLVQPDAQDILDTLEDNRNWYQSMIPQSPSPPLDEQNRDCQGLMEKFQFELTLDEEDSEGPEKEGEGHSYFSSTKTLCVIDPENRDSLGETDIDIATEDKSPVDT

With `COc1cccc2c1[C@H](CO)N1[C@H](C#N)[C@@H]3C[C@H](C(=O)O)[C@@H]([C@@H]1C2)N3C`, the figures for the Potency in [1], in assay [3] and in assay [4] were greater than 11.4 µM, greater than 46 µM and greater than 9.22 µM, respectively. In assay [2], the activity change, negative = inhibition is -21% [at 2.29 µM]. Besides, the Potency entry in [5] and in assay [6] was “inactive” throughout.

As to `CSc1ccc2c(c1)N(CCCN(C)C)c1ccccc1S2`, the Potency in assay [1] is greater than 11.4 µM; in assay [2] it was 1.26 µM (active); in assay [3] it was greater than 46 µM; in assay [4], greater than 9.22 µM; in assay [8], 0.501 µM (active). In addition, in assay [7], the activity, negative = inhibition is 2.23%. The Potency result in assay [5] and in [6] was “inactive” each time.

Regarding `O=C(c1ccncc1)N1CCC2(CCCN(c3cccc(-c4ccccc4)c3)C2)CC1`, the Potency was greater than 11.4 µM in assay [1], 12.6 µM (active) in [2] and greater than 46 µM in assay [4]. Moreover, in [7], the activity, negative = inhibition is -7.37%. Also, in [5], the Potency result was “inactive”.

For `CN(C)CCCN1c2ccccc2Sc2ccc3ccccc3c21`, the Potency is greater than 11.4 µM in assay [1], greater than 46 µM in assay [3], greater than 9.22 µM in [4] and 1.26 µM (active) in assay [8]. Also, the activity change, negative = inhibition in [2] was -2.2% [at 2.29 µM]. For the same compound, the activity, negative = inhibition in assay [7] was 3.27%. Besides, the Potency result in assay [5] and in assay [6] was “inactive” throughout.

`C=C(C)COc1ccc2c(c1)CCC1C2CC[C@]2(C)C(=O)/C(=N/O)CC12` (some centres not stated): the Potency in assay [1] was greater than 11.4 µM; in [3], greater than 46 µM; in [4], greater than 9.22 µM. Moreover, the Potency entry in [2], in assay [5] and in assay [6] was “inactive” throughout. Moreover, in [7], the activity, negative = inhibition was 9.84%.

For the compound `O=[N+]([O-])c1ccc(S(=O)(=O)Cc2ccccc2)c2nonc12`, the Potency in assay [1] is greater than 11.4 µM; in [3], greater than 46 µM; in assay [4], greater than 9.22 µM; in assay [9], 0.316 µM (active); in [10], 3.16 µM (active). In assay [2], the activity change, negative = inhibition is -5.3% [at 2.29 µM]. In [7], the activity, negative = inhibition is -2.97%. Moreover, the Potency result in [5] and in assay [6] was “inactive” throughout.

Turning to `N#Cc1c(NC(=O)C(F)(F)F)sc2c3c(=O)c4ccccc4c(=O)c=3oc3ccccc3c12`, the Potency was greater than 11.4 µM in assay [1]; 1 µM (active) in assay [2]; greater than 46 µM in assay [3]; greater than 9.22 µM in assay [4]; 0.0501 µM (active) in assay [9]; 0.501 µM (active) in [10]. The activity, negative = inhibition in assay [7] was 0.0272%. For the same compound, the Potency result in assay [5] and in [11] was “inactive” in each case.

On to `Cc1cc(CN2CCCCC2)c(O)c(CN2CCCCC2)c1`, for which the figures for the Potency in [1], in assay [3] and in assay [4] were greater than 11.4 µM, greater than 46 µM and greater than 9.22 µM, respectively. The activity change, negative = inhibition in assay [2] was -18.8% [at 2.29 µM]; in assay [12], -21.4%. Moreover, in assay [7], the activity, negative = inhibition is -1.32%. The Potency result in assay [5] and in assay [6] was “inactive” each time. Further, in [13], the activation was 2.92%.

In the case of `NCCSCCC(=O)O`, the Potency in assay [1] was greater than 11.4 µM; in assay [4], greater than 9.22 µM. Further, the Potency entry in assay [2], in [5] and in assay [6] was “inactive” in each case. Besides, the activity change, negative = inhibition in assay [12] was 11.4%. The activity, negative = inhibition in assay [7] is 0.279%.

Turning to `CCN(CC)CCN1c2ccccc2Sc2ccc3ccccc3c21`, the Potency is greater than 11.4 µM in assay [1]; 3.98 µM (active) in assay [2]; greater than 46 µM in assay [3]; greater than 9.22 µM in assay [4]; 0.631 µM (active) in [8]. In addition, the activity, negative = inhibition in assay [7] is 4.26%. Moreover, the Potency result in assay [5] and in assay [6] was “inactive” each time.

Regarding `Oc1c(C(O)(c2ccccc2)c2ccc3ccccc3c2O)ccc2ccccc12`, the Potency is greater than 11.4 µM in assay [1]; 1 µM (active) in [2]; greater than 46 µM in assay [3]; greater than 9.22 µM in assay [4]; 0.794 µM (active) in assay [9]; 0.794 µM (active) in assay [10]. Also, in assay [7], the activity, negative = inhibition is -10.4%. The Potency entry in assay [6] is “inactive”.

Turning to `C[C@@]12CC[C@@H]3[C@@H](CC[C@H]4C[C@@H](O)CC[C@]43C)[C@H]1CC[C@@H]2c1cc(C(F)(F)F)n[nH]1`, the Potency is greater than 11.4 µM in assay [1], 3.98 µM (active) in [2], greater than 46 µM in assay [3] and greater than 9.22 µM in assay [4]. In assay [7], the activity, negative = inhibition is 16.7%. In addition, the Potency result in assay [5] and in assay [6] was “inactive” each time.

In the case of `CCN(CC)CC[n+]1ccc2c(C)c3[nH]c4ccccc4c3c(C)c2c1`, the Potency is greater than 11.4 µM in assay [1], 2.51 µM (active) in [2], greater than 46 µM in [3] and greater than 9.22 µM in [4]. Besides, the activity, negative = inhibition in assay [7] is 29.6%. Besides, the Potency entry in [5] and in assay [6] was “inactive” in each case.

As for `Nc1nc(Sc2ccc([N+](=O)[O-])c3nonc23)c2[nH]cnc2n1`, the Potency was greater than 11.4 µM in assay [1]; greater than 46 µM in [3]; greater than 9.22 µM in assay [4]; 3.16 µM (active) in [9]; 1.58 µM (active) in assay [10]. Besides, in [2], the activity change, negative = inhibition was -26.1% [at 2.29 µM]. Moreover, in [7], the activity, negative = inhibition was -12.4%. For the same compound, the Potency result in assay [5] and in assay [6] was “inactive” in each case.

With `ClC(=Nc1cccc2ccccc12)N(c1ccccc1)c1ccccc1`, the Potency in assay [1] was greater than 11.4 µM; in assay [2], 1 µM (active); in assay [3], greater than 46 µM; in [4], greater than 9.22 µM; in assay [9], 3.16 µM (active); in [10], 2.51 µM (active). The activity change, negative = inhibition in assay [12] was -2.09%. Besides, the Potency result in [5], in assay [6] and in assay [11] was “inactive” throughout.

Take `O=C1C(Cl)=C(Nc2ccc(S(=O)(=O)Nc3ccccn3)cc2)C(=O)c2ccccc21`: the Potency is greater than 11.4 µM in [1]; 3.16 µM (active) in assay [2]; greater than 46 µM in [3]; greater than 9.22 µM in assay [4]; 2 µM (active) in assay [9]; 3.16 µM (active) in [8]. Moreover, the Potency in assay [10] is 0.794 µM (active). Also, the Potency result in assay [5] and in assay [6] was “inactive” in each case.

`O=C1c2ccccc2-c2cc([N+](=O)[O-])c([N+](=O)[O-])cc21`: the Potency in assay [1] was greater than 11.4 µM; in [2], 0.251 µM (active); in [3], greater than 46 µM; in assay [4], greater than 9.22 µM. For the same compound, the Potency entry in assay [5] and in assay [6] was “inactive” each time.

With `C[N+](C)([O-])CCC=C1c2ccccc2CCc2ccccc21`, the Potency in assay [1] is greater than 11.4 µM; in assay [2], 0.794 µM (active); in assay [3] it was greater than 46 µM; in assay [4], greater than 9.22 µM; in [14], 1.26 µM (active); in assay [10] it was 0.398 µM (active). Moreover, the activity, negative = inhibition in assay [7] was 10.1%. For the same compound, the Potency result in assay [5], in assay [6] and in [11] was “inactive” each time.
